Test [1] addresses Rap guanine nucleotide exchange factor 3 (Homo sapiens) (UniProt O95398). Kind of test: Confirmatory qHTS for antagonist of cAMP-regulated guanine nucleotide exchange factor 3 (EPAC1) (AID 1645880). Further: nearly all actives have a fitted effect of over 55% in size. Further: potency means the concentration at half of the fitted maximal effect. In outline:
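Released BODIPY-GDP fluoresces less than Rap1-bound BODIPY-GDP; the signal is followed at 480/540 nm at 5-min intervals over 30 min, after 5 min at room temperature. Reactions contain 100 nM EPAC1, 250 nM RAP1B-BODIPY-GDP and 50 uM GDP; results are normalized to ATA and DMSO.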
(In general: In qHTS, concentration-response curves come from the screen itself.)

The target is the same in test [2]. Kind of test: Confirmatory qHTS for agonist of cAMP-regulated guanine nucleotide exchange factor 3 (EPAC1) (AID 1645881).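 Further: EPAC1 catalysed release of BODIPY-GDP from Rap1B seen as fluorescence loss; 100% = effect of cAMP agonist control; nearly all actives have a fitted effect of over 75% in size.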
Test [3] has as its target Rap guanine nucleotide exchange factor 4 (Homo sapiens) (UniProt Q8WZA2). Kind of test: Confirmatory qHTS for agonist of cAMP-regulated guanine nucleotide exchange factor 4 (EPAC2) (AID 1645884).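 Further: nucleotide exchange releases bodipy-GDP from Rap1 and this lowers its fluorescence; nearly all actives have a fitted effect of over 65% in size.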 Further: potency means the concentration at half of the fitted maximal effect. On activation: on the % scale 0 is the no-effect control and ±100 the full control effect.
Test [4] concerns the target Rap guanine nucleotide exchange factor 3 (Homo sapiens) (UniProt O95398). Kind of test: Counterscreen qHTS for antagonist of cAMP-regulated guanine nucleotide exchange factor 3 (EPAC1) (AID 1645888). Further: % of control where 0% means no effect. In a few lines: (§1)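 Rap1B–BODIPY-GDP (250 nM) with 50 uM GDP; compounds pin-transferred to 9.74 nM–152 uM final (activator) or from 7.32 nM upwards (inhibitor). Fluorescence Ex/Em 480/540 nm read at 5 and 30 min, then after adding cAMP or buffer, at room temperature.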

For test [5] the target is unchanged. Kind of test: Counterscreen qHTS for agonist of cAMP-regulated guanine nucleotide exchange factor 3 (EPAC1) (AID 1645889). Further: nearly all actives have a fitted effect of over 40% in size. Further: potency means the concentration at half of the fitted maximal effect. On activation: % of control where 0% means no effect. In a few lines:
as §1
(A counterscreen serves to expose hits that act by an unwanted route or on another target.)

The target in test [6] is Tumor susceptibility gene 101 protein (Homo sapiens) (UniProt Q99816). Kind of test: qHTS Assay for Iinhibitors of HIV-1 Budding by Blocking the Interaction of PTAP/TSG101: Hit Validation (AID 651600). Further: potency means the concentration at half of the fitted maximal effect; nearly all actives have a fitted effect of over 70% in size. In a few lines: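 Fluorescence polarization binding assay: Tsg101 binding domain (10 uM final) pre-dispensed with compounds, then FITC-labeled PTAP-motif peptide (50 nM final) added; 20 min at r.t. in HEPES pH 7.5 buffer with NaCl, Tween 20, EDTA, TCEP.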

Test [7] addresses Rap guanine nucleotide exchange factor 4 (Homo sapiens) (UniProt Q8WZA2). Kind of test: Confirmatory qHTS for antagonist of cAMP-regulated guanine nucleotide exchange factor 4 (EPAC2) (AID 1645885). Further: nearly all actives have a fitted effect of over 25% in size. Further: potency means the concentration at half of the fitted maximal effect. On activity change, negative = inhibition: on the % scale 0 is the no-effect control and ±100 the full control effect.
Test [8] is described as follows: qHTS for Inhibitors of the vitamin D receptor (VDR): Hit Validation using a Texas Red Assay (AID 602201). Further: potency means the concentration at half of the fitted maximal effect. In a few lines: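 Fluorescence polarization with 1.5 uM VDR-LBD, LG19078 and 7 nM Texas Red (final). After 2 hours at ambient temperature, read at Ex 595 nm/Em 615 nm.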

Records with an inconclusive call do not appear. Values without a mark were called inactive. Activity calls are given as the source filed them. The call rests on the fitted dose curve; in most records, active means well fitted curve in the direction sought with a large enough effect; inconclusive means small, poorly fitted or top-dose-only effect, or another doubt; inactive means no such curve, though single readings can be large; an effect the other way counts as inactive or inconclusive.

Rap guanine nucleotide exchange factor 3 (Homo sapiens), sequence (O95398 whole entry, looked up): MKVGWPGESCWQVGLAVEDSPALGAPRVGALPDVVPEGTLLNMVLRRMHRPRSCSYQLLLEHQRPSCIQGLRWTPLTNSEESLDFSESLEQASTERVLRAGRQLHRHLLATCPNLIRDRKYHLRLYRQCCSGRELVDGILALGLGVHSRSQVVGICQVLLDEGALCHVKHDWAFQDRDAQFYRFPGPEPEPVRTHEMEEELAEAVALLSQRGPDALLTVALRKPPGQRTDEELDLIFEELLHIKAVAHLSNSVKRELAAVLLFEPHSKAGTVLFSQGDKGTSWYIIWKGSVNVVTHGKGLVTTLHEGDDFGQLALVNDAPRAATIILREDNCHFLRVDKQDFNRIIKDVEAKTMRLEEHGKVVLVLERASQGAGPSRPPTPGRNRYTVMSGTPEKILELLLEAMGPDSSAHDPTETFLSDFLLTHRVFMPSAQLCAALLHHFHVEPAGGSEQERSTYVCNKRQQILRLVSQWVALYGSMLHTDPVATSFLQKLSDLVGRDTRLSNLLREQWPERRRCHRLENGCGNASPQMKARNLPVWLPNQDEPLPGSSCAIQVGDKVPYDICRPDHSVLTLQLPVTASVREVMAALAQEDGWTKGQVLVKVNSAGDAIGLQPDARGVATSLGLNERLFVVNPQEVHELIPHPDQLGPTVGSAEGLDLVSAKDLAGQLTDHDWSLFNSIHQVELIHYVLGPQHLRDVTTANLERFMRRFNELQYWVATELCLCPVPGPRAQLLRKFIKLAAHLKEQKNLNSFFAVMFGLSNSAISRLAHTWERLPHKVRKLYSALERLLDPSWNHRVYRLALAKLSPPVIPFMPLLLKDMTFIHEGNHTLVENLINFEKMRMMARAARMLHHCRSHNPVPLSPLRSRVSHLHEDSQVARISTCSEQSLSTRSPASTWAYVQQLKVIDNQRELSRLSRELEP
Rap guanine nucleotide exchange factor 4 (Homo sapiens), sequence (Q8WZA2 whole entry, looked up, the tested form may be a part): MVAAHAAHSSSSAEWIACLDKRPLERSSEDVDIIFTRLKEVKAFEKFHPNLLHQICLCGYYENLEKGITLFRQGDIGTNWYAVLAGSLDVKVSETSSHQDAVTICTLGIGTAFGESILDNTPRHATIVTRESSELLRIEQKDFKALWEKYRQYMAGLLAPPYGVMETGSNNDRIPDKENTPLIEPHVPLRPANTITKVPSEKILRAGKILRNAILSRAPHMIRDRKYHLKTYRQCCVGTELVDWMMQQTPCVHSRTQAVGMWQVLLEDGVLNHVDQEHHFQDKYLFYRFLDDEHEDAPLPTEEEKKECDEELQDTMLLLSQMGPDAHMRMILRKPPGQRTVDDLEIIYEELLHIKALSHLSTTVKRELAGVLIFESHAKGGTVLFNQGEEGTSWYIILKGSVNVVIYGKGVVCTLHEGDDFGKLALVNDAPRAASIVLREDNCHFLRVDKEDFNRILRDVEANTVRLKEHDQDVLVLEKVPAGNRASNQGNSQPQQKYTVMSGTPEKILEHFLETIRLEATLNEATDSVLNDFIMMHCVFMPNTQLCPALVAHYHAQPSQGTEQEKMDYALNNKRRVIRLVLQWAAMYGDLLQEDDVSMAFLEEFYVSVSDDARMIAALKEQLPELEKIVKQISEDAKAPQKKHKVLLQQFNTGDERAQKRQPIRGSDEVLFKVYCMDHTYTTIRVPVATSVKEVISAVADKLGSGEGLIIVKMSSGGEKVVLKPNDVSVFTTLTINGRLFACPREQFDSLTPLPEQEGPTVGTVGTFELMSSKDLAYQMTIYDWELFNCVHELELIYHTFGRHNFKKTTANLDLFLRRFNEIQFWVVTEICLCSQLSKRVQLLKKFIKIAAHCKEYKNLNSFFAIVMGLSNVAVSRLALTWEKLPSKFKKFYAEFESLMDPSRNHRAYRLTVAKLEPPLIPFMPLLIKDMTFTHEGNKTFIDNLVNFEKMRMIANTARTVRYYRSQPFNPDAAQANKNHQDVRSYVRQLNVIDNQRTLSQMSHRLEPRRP
Tumor susceptibility gene 101 protein (Homo sapiens), sequence (Q99816 whole entry, looked up, the tested form may be a part): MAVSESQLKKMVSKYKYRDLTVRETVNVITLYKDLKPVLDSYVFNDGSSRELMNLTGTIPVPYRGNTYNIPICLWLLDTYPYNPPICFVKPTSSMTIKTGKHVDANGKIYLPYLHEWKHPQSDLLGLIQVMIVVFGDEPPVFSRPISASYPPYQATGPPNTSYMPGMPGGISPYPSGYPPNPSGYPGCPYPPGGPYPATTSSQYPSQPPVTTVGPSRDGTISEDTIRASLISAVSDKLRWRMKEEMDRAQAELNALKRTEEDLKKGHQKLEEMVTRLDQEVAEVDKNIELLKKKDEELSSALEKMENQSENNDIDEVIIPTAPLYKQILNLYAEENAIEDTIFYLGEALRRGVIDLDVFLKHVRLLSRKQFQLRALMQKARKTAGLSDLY

As to `Cc1ccc(-n2c(O)c(/C=C/C=Nc3ccccc3)c(=O)[nH]c2=O)cc1`, the Potency entry in test [1], in test [2] and in test [3] was “inactive” throughout. For the same molecule, the molecule was called inactive in test [4]. The Potency in test [5] is 44.7 µM (active).
Regarding `Nc1ccc2nonc2c1[N+](=O)[O-]`, the Potency was 14.6 µM (active) in test [6], 112 µM (active) in test [3], 47.8 µM (active) in test [7] and 63.1 µM (active) in test [5]. Further, in test [1], the Potency entry was “inactive”. Further, in test [4], the result was inactive.
`Cc1ccccc1N1C(=O)NC(=O)/C(=C\c2ccc3c(c2)CCCN3Cc2ccccc2)C1=O`: the Potency in test [8] is 28.2 µM (active); in test [1], 16.9 µM (active). The Potency entry in test [2] and in test [3] was “inactive” in each case. For the same molecule, in test [4], the molecule was classed as inactive.
For the molecule `CC(c1ccccc1)(c1ccccc1)c1ccncc1`, the Potency entry in test [2] is “inactive”. Also, the activation in test [3] is 0% [at 17.1 µM, percent relative to cAMP agonist control]. The figures for the activity change, negative = inhibition in test [7] and in test [4] were -28.4% [at 12.7 µM] and -6.49% [at 30.8 µM], respectively.
As to `Cc1ccc(-n2c(O)c(C=NCc3ccco3)c(=O)[nH]c2=S)cc1C`, the Potency entry in test [2], in test [3] and in test [7] was “inactive” in each case. Moreover, the molecule was classed as inactive in test [4].
For the molecule `Cn1cccc1/C=C1/C(=O)NC(=S)N(Cc2ccc(F)cc2)C1=O`, in test [2], the Potency result was “inactive”. The activation in test [3] was 0.836% [at 17.1 µM, percent relative to cAMP agonist control]; in test [5], 10.8% [at 30.8 µM]. The activity change, negative = inhibition in test [7] was -22.8% [at 12.7 µM]; in test [4] it was -2.5% [at 30.8 µM].
Take `Nc1cc(Cl)c2nonc2c1[N+](=O)[O-]`: the Potency result in test [2] was “inactive”. The activation in test [3] is 5.26% [at 17.1 µM, percent relative to cAMP agonist control]. For the same molecule, the figures for the activity change, negative = inhibition in test [7] and in test [4] were 1.82% [at 12.7 µM] and -3.15% [at 30.8 µM], respectively.
On to `CC(=O)C1C2c3ccccc3OC1(C)N=c1s/c(=C/c3cn(C)nc3C)c(=O)n12` (stereo not drawn), for which the Potency entry in test [2], in test [3] and in test [7] was “inactive” in each case. Besides, in test [4], the molecule was called inactive.
As to `COC(=O)C1=C(c2cc3ccccc3s2)C[C@@H]2CC[C@H]1N2C(=O)NC1CC1`, the Potency result in test [2], in test [3], in test [7] and in test [5] was “inactive” throughout. The molecule was classed as inactive in test [4].
As for `NS(=O)(=O)c1ccc(-c2ccc(C=C3C(=O)NC(=O)NC3=O)o2)cc1`, the Potency entry in test [2], in test [3], in test [7] and in test [5] was “inactive” in each case. Besides, in test [4], the molecule was called inactive.
Turning to `Cc1cc2ccccn2c1C(C[N+](=O)[O-])c1c(F)cccc1Cl` (stereo not drawn), the Potency entry in test [2] and in test [3] was “inactive” in each case. In addition, the Potency in test [7] is 15.1 µM (active). Besides, the molecule was called inactive in test [4].
`N#CC(C#N)=NNc1ccc(S(N)(=O)=O)cc1`: the Potency entry in test [2] is “inactive”. Besides, the activation in test [3] was 3.48% [at 17.1 µM, percent relative to cAMP agonist control]. For the same molecule, the activity change, negative = inhibition was 1.67% [at 12.7 µM] in test [7] and -8.77% [at 30.8 µM] in test [4].
On to `O=C1NC(=O)N(Cc2ccccc2)C(=O)/C1=C\c1ccco1`, for which, in test [2], the Potency result was “inactive”. The activation is 4.68% [at 17.1 µM, percent relative to cAMP agonist control] in test [3] and 12.3% [at 30.8 µM] in test [5]. The activity change, negative = inhibition is 4.49% [at 12.7 µM] in test [7] and 0.623% [at 30.8 µM] in test [4].
Consider `COCCNC(=O)Cn1cc(/C=C2\C(=O)NC(=O)N(c3ccccc3F)C2=O)c2ccccc21`, for which the Potency entry in test [2], in test [3] and in test [7] was “inactive” throughout. Also, the molecule was called inactive in test [4].
As to `CCC(=NCCCO)c1c(O)n(-c2ccc(OC)cc2)c(=O)[nH]c1=O`, in test [2], the Potency entry was “inactive”. Besides, the activation in test [3] was 2.6% [at 17.1 µM, percent relative to cAMP agonist control]; in test [5], -4.42% [at 30.8 µM]. The activity change, negative = inhibition is -12.3% [at 12.7 µM] in test [7] and -14.3% [at 30.8 µM] in test [4].
On to `CCOC(=O)[C@]12Cc3cc(C)ccc3[C@H]1N(Cc1ccccc1)C(=O)c1ccccc12`, for which the Potency result in test [2], in test [3] and in test [7] was “inactive” throughout. Further, the result in test [4] was inactive.
Take `Cc1cc(/C=C2\C(=O)NC(=O)N(Cc3ccccc3Cl)C2=O)c(C)n1-c1ccc(C(=O)O)cc1`: the Potency result in test [2] is “inactive”. In addition, the activation in test [3] is -9.15% [at 17.1 µM, percent relative to cAMP agonist control]. The activity change, negative = inhibition in test [7] is -6.02% [at 12.7 µM]; in test [4] it was 4.25% [at 30.8 µM].
As to `O=C1NC(=O)N(Cc2ccccc2)C(=O)/C1=C\C=C\c1ccco1`, in test [2], the Potency result was “inactive”. Also, the activation in test [3] is 12.1% [at 17.1 µM, percent relative to cAMP agonist control]. Also, the activity change, negative = inhibition in test [7] was 2.97% [at 12.7 µM]; in test [4] it was -17.1% [at 30.8 µM].
On to `O=C(O)CC1OCC=C2CN3CCC45C6=CC(=O)C(=O)C([N+](=O)[O-])=C6NC4C1C2CC35` (stereo not drawn), for which the Potency result in test [2], in test [3], in test [7] and in test [5] was “inactive” each time. Besides, the result in test [4] was inactive.
`O=C1NC(=O)N(CCc2ccc(F)cc2)C(=O)/C1=C/c1ccco1`: in test [2], the Potency entry is “inactive”. Besides, the activation is 1.5% [at 17.1 µM, percent relative to cAMP agonist control] in test [3] and 10.6% [at 30.8 µM] in test [5]. Further, the results for the activity change, negative = inhibition in test [7] and in test [4] were -8.03% [at 12.7 µM] and -2.28% [at 30.8 µM], respectively.
With `O=C1NC(=O)N(Cc2ccco2)C(=O)/C1=C\c1cccn1CCOc1ccc(Cl)cc1`, the Potency result in test [2] is “inactive”. Moreover, the activation in test [3] is 1.56% [at 17.1 µM, percent relative to cAMP agonist control]. Moreover, the activity change, negative = inhibition in test [7] was -27.2% [at 12.7 µM]; in test [4] it was -25.1% [at 30.8 µM].
Regarding `CCOC(=O)c1c(-c2ccccc2)oc2ccc(OC(=O)N(C)C)cc12`, the Potency entry in test [2], in test [3], in test [7] and in test [5] was “inactive” each time. The call in test [4] was inactive.
With `CN(C)CC(C(=O)Cc1ccccc1)c1ccccc1` (stereo not drawn), the Potency entry in test [2], in test [3] and in test [7] was “inactive” in each case. Moreover, the molecule was classed as inactive in test [4].
Turning to `Cc1cccc(OCCn2cccc2/C=C2/C(=O)NC(=O)N(Cc3ccco3)C2=O)c1`, the Potency result in test [2], in test [3] and in test [7] was “inactive” throughout. The molecule was classed as inactive in test [4].
In the case of `COc1cc2c(cc1OC)-c1c(OC)c(OC)cc3c1[C@H](C2)N(C)CC3`, in test [2], the Potency result was “inactive”. In addition, the activation in test [3] is 9.51% [at 17.1 µM, percent relative to cAMP agonist control]. Also, the activity change, negative = inhibition in test [7] is -6.31% [at 12.7 µM]; in test [4], 10.1% [at 30.8 µM].
As to `CCOC(=O)[C@]12Cc3cc(Cl)ccc3[C@H]1N(C(C)C)C(=O)c1ccccc12`, the Potency entry in test [2] and in test [3] was “inactive” throughout. Further, the Potency in test [7] was 21.3 µM (active). In addition, the call in test [4] was inactive.
Regarding `COCCNC(=O)c1c(N)n(CCC(C)C)c2nc3ccccc3nc12`, the Potency result in test [2] is “inactive”. For the same molecule, the activation in test [3] is 10.8% [at 17.1 µM, percent relative to cAMP agonist control]; in test [5], 26.5% [at 30.8 µM]. Further, the values for the activity change, negative = inhibition in test [7] and in test [4] were -8.1% [at 12.7 µM] and -2.48% [at 30.8 µM], respectively.
As for `CCCNC1=C(C)C(=O)C2=C(C1=O)C(COC(N)=O)[C@]1(OC)C3NC3CN21` (stereo partly drawn), the Potency entry in test [2], in test [3] and in test [7] was “inactive” each time. Moreover, the molecule was classed as inactive in test [4].
Regarding `CCOC(=O)[C@]12Cc3ccc(C)cc3[C@H]1N(C1CCCCC1)C(=O)c1cc(OC)ccc12`, the Potency entry in test [2], in test [3] and in test [7] was “inactive” throughout. The molecule was called inactive in test [4].
For the molecule `CCOC(=O)[C@]12Cc3cc(Cl)ccc3[C@H]1N(Cc1ccccc1)C(=O)c1ccccc12`, the Potency result in test [2], in test [3] and in test [7] was “inactive” throughout. Further, in test [4], the molecule was called inactive.
For the molecule `Cc1cccc(C)c1-n1nnnc1C(c1ccccc1OC(F)(F)F)N1CCC(n2c(=O)[nH]c3ccccc32)CC1` (stereo not drawn), the Potency entry in test [2], in test [3], in test [7] and in test [5] was “inactive” throughout. In addition, in test [4], the molecule was called inactive.
Take `O=C1NC(=O)N(Cc2ccc(F)cc2)C(=O)/C1=C\C=C\c1ccco1`: the Potency result in test [2] was “inactive”. Moreover, the activation was 3.22% [at 17.1 µM, percent relative to cAMP agonist control] in test [3] and 7.61% [at 30.8 µM] in test [5]. Besides, the activity change, negative = inhibition is -5.04% [at 12.7 µM] in test [7] and 6.52% [at 30.8 µM] in test [4].

For the origin of these results see PubChem BioAssay (NCATS).
